For 40 compounds, growth results are on record in PubChem BioAssay (NCI).

SMILES strings stand for the structures. About 83,000 compounds went through this panel and 20% of them were active in at least one assay; those are over-represented in the sample as a whole.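 Each cell line was grown in a 96-well plate and treated with one concentration of compound for 48 hours. Values below 10 were considered active.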 The source made the active and inactive calls.

One experiment deals with HCC-2998 colon. Description: NCI-60 one-dose screen, 48 h (100 = growth as untreated, 0 = no growth, -100 = all killed). The conditions noted are these: 10 µM unless noted.
Regarding `Cc1[nH]c(C(=O)Nc2ccccc2OC2CCNCC2)c(Cl)c1Cl`, the growth is 43.2% (inactive).

As to `O=C(Nc1cccc(Cl)c1)Nc1cccc(Cn2c(=O)[nH]c3ccc(Oc4ncccn4)cc3c2=O)c1`, the growth is 69.7% (inactive).

Take `CCCCCCC12CCC(=O)N1CCc1cncn12` (configuration not stated): the growth is 108% (inactive).

Take `CCCC/C(CC)=N\NS(=O)(=O)c1ccc([N+](=O)[O-])cc1`: the growth is 107% (inactive).

Take `C[C@@H](CO)[C@@H]1CCC=C2CC[C@]3(C)[C@H](CC[C@@H]4[C@@]5(C)CCCNC(C)(C)[C@@H]5CC[C@]43C)[C@H]21`: the growth was -61.5% (active).

In the case of `O=C1NC2(Nc3ccccc31)C(=O)Nc1c(Cl)cc(Cl)cc12` (configuration not stated), the growth is 104% (inactive).

`CSc1nc2ccccc2cc1/C=[N+](\[O-])c1ccccc1`: the growth is 110% (inactive).

With `O=C(NCCNc1nccc(Nc2ccc(S(=O)(=O)Nc3ccccn3)cc2)n1)c1cccc([N+](=O)[O-])c1`, the growth is 109% (inactive).

As for `COc1ccc(CN2c3ccccc3Sc3ccccc32)cc1F`, the growth was 17.8% (inactive).

As to `CCCCC1=C(P(=O)(O)O)N[C@H](C(=O)O)CS1`, the growth was 89.2% (inactive).

In the case of `Nc1ncnc2c1C(c1ccccc1)c1ccc3ccccc3c1O2` (configuration not stated), the growth is 102% (inactive).

As to `O=c1c2cccc3c(N4CCCC4)ccc(c32)c2nc3ccccc3n12`, the growth was 70.3% (inactive).

As to `CCN(CC)CCCCCNc1cc(OC(=O)c2ccc(Cl)cc2)cc2cccnc12`, the growth was 84.9% (inactive).

As for `CSc1oc(C)nc1[P+](c1ccccc1)(c1ccccc1)c1ccccc1`, the growth was 42.8% (inactive).

Regarding `COc1ccc(-c2ccc(=O)oc2-c2cc(OC)c(OC)c(OC)c2)cc1O`, the growth was -2.78% (active).

Turning to `C=C1CC[C@@H]2[C@](C)(COC(C)=O)[C@H](OC(C)=O)CC[C@@]2(C)[C@@H]1CC(Nc1ccc(S(=O)(=O)Nc2ncccn2)cc1)C1=CCOC1=O` (some centres not stated), the growth was 32% (inactive).

On to `C=CCOC(=O)Nc1cccn([C@H](Cc2ccccc2)C(=O)NCCC(C)C)c1=O`, for which the growth is 105% (inactive).

Take `Cc1[nH]c(C(=O)Nc2ccc(C(=O)N3CCN(c4cc5c(cc4F)c(=O)c(C(=O)O)cn5C4CC4)CC3)cc2OC(C)C)c(Cl)c1Cl`: the growth was 96.4% (inactive).

`CC1CCN(S(=O)(=O)c2ccc(S(=O)(=O)N3CCCC(c4nc5c(nnn5Cc5cccc(Cl)c5)c(=O)[nH]4)C3)cc2)CC1` (configuration not stated): the growth is 70.8% (inactive).

In the case of `N#Cc1c(-c2ccc(Cl)cc2)c(C#N)c2c(C#N)c(N)nn2c1N`, the growth was 102% (inactive).

Turning to `O=C(Nn1c2c(sc1=NC1CC1)C(=O)c1ccccc1C2=O)c1cc2ccc1CCc1ccc(cc1)CC2`, the growth was 61.4% (inactive).

For the compound `Nc1nc2ccc(-c3nc4ccc5[nH]ncc5c4c4c3CCCC4)cc2s1`, the growth is 107% (inactive).

For the compound `CCOC(=O)c1c(NC(=O)c2ccc(Cl)cc2)sc2c(CN(C)C)c(O)ccc12`, the growth is -71.7% (active).

As for `N#Cc1nc(-c2ccc(F)cc2)oc1S(=O)(=O)N1CCCCC1`, the growth was 105% (inactive).

Take `CCOC(=O)n1ccn(C)c1=S`: the growth is 106% (inactive).

In the case of `O=C(Nc1ccc(Oc2cccc(F)c2)c(Cl)c1)c1cccnc1`, the growth is 57.7% (inactive).

Consider `O=C1/C(=C/c2cccc(F)c2)CN(C(=O)C(Cl)Cl)C/C1=C\c1cccc(F)c1`, for which the growth is -86.5% (active).

Another experiment has as its system KM12 colon. Described as above. The conditions noted are these: 10 µM unless noted.
Take `COC12C=C/C(=C(/C(=O)OCc3ccncn3)C(=O)CCCCCCCCC3(OC)C=C/C(=C(/C(=O)OCc4ccncn4)C(=O)CCCCCCCC1)O3)O2`: the growth was -75.9% (active).

For `CN(/C(N)=N/N=C/c1c2ccccc2cc2ccccc12)C1CCCCC1`, the growth was 59.6% (inactive).

As to `Cn1cc(-c2csc(-c3c[nH]c4ccc(Br)cc34)n2)c2ccnc(Cl)c21`, the growth was 50.8% (inactive).

Consider `COC(=O)c1nc(-c2ccc(C)cc2)oc1S(=O)(=O)c1cccc(OC)c1`, for which the growth was 93.5% (inactive).

`CCCCn1c(=O)[nH]c(N)c([C@@H]2c3c([nH]c(=O)n(CCCC)c3=O)Oc3ccc4ccccc4c32)c1=O`: the growth is -44.1% (active).

`O=C(O)c1cn(C2CC2)c2cc(N3CCN(C(=O)N(c4ccccc4)c4nc(-c5ccccc5)cs4)CC3)c(F)cc2c1=O`: the growth was 5.03% (active).

Turning to `CCC(C)(C)C(=O)O[C@H]1C[C@@H](C)C=C2C=C[C@H](C)[C@H](CC[C@@H]3CC(SCCN)CC(=O)O3)[C@H]21` (some centres not stated), the growth was 88.2% (inactive).

In the case of `COc1cc(OC)c(NC(=O)c2cc3ccccc3cc2O)cc1Cl`, the growth was 18.5% (inactive).

With `O=C(Nc1cccc2ccccc12)NC1CC1`, the growth was 115% (inactive).

Regarding `COc1ccc(C(=O)c2cc3c(N)c(C(=O)Nc4ccc(C)cc4)sc3nc2C)cc1`, the growth is 15.5% (inactive).

As to `CCCCCCCCCCCCCCCCCCOc1ccccc1CC(=O)OCC[N+](C)(C)C`, the growth is -27.4% (active).

For `C=CC[Se]C(=O)Cc1c(C)n(C(=O)c2ccc(Cl)cc2)c2ccc(OC)cc12`, the growth was -27.9% (active).

`Cc1cc(N2CCCCC2)cc(C)c1-c1csc(NC(=O)c2ccncc2)n1`: the growth is 64.5% (inactive).

In the case of `Cc1[nH]c(C(=O)Nc2ccccc2OC2CCNCC2)c(Cl)c1Cl`, the growth was 32.8% (inactive).

Turning to `O=C(Nc1cccc(Cl)c1)Nc1cccc(Cn2c(=O)[nH]c3ccc(Oc4ncccn4)cc3c2=O)c1`, the growth is 29.5% (inactive).

On to `CCCCCCC12CCC(=O)N1CCc1cncn12` (configuration not stated), for which the growth was 113% (inactive).

In the case of `CCCC/C(CC)=N\NS(=O)(=O)c1ccc([N+](=O)[O-])cc1`, the growth is 98.6% (inactive).

For `C[C@@H](CO)[C@@H]1CCC=C2CC[C@]3(C)[C@H](CC[C@@H]4[C@@]5(C)CCCNC(C)(C)[C@@H]5CC[C@]43C)[C@H]21`, the growth was 4.99% (active).

With `O=C1NC2(Nc3ccccc31)C(=O)Nc1c(Cl)cc(Cl)cc12` (configuration not stated), the growth is 100% (inactive).

Turning to `CSc1nc2ccccc2cc1/C=[N+](\[O-])c1ccccc1`, the growth is 100% (inactive).

In the case of `O=C(NCCNc1nccc(Nc2ccc(S(=O)(=O)Nc3ccccn3)cc2)n1)c1cccc([N+](=O)[O-])c1`, the growth is 99% (inactive).

Turning to `COc1ccc(CN2c3ccccc3Sc3ccccc32)cc1F`, the growth was 14% (inactive).

For `CCCCC1=C(P(=O)(O)O)N[C@H](C(=O)O)CS1`, the growth is 110% (inactive).

As for `Nc1ncnc2c1C(c1ccccc1)c1ccc3ccccc3c1O2` (configuration not stated), the growth was 88.3% (inactive).

Take `O=c1c2cccc3c(N4CCCC4)ccc(c32)c2nc3ccccc3n12`: the growth was 87.9% (inactive).

For `CCN(CC)CCCCCNc1cc(OC(=O)c2ccc(Cl)cc2)cc2cccnc12`, the growth is 111% (inactive).

Consider `CSc1oc(C)nc1[P+](c1ccccc1)(c1ccccc1)c1ccccc1`, for which the growth is 23% (inactive).

For the compound `COc1ccc(-c2ccc(=O)oc2-c2cc(OC)c(OC)c(OC)c2)cc1O`, the growth is 1.71% (active).

With `C=C1CC[C@@H]2[C@](C)(COC(C)=O)[C@H](OC(C)=O)CC[C@@]2(C)[C@@H]1CC(Nc1ccc(S(=O)(=O)Nc2ncccn2)cc1)C1=CCOC1=O` (some centres not stated), the growth was -13.2% (active).

In the case of `C=CCOC(=O)Nc1cccn([C@H](Cc2ccccc2)C(=O)NCCC(C)C)c1=O`, the growth was 110% (inactive).

Regarding `Cc1[nH]c(C(=O)Nc2ccc(C(=O)N3CCN(c4cc5c(cc4F)c(=O)c(C(=O)O)cn5C4CC4)CC3)cc2OC(C)C)c(Cl)c1Cl`, the growth was 80.4% (inactive).

As for `CC1CCN(S(=O)(=O)c2ccc(S(=O)(=O)N3CCCC(c4nc5c(nnn5Cc5cccc(Cl)c5)c(=O)[nH]4)C3)cc2)CC1` (configuration not stated), the growth is 39.3% (inactive).

As for `N#Cc1c(-c2ccc(Cl)cc2)c(C#N)c2c(C#N)c(N)nn2c1N`, the growth is 92.9% (inactive).

For `O=C(Nn1c2c(sc1=NC1CC1)C(=O)c1ccccc1C2=O)c1cc2ccc1CCc1ccc(cc1)CC2`, the growth was 35.2% (inactive).

As for `Nc1nc2ccc(-c3nc4ccc5[nH]ncc5c4c4c3CCCC4)cc2s1`, the growth was 101% (inactive).

Consider `CCOC(=O)c1c(NC(=O)c2ccc(Cl)cc2)sc2c(CN(C)C)c(O)ccc12`, for which the growth is 87.9% (inactive).

For the compound `N#Cc1nc(-c2ccc(F)cc2)oc1S(=O)(=O)N1CCCCC1`, the growth was 99.1% (inactive).

For `CCOC(=O)n1ccn(C)c1=S`, the growth was 101% (inactive).

Turning to `O=C(Nc1ccc(Oc2cccc(F)c2)c(Cl)c1)c1cccnc1`, the growth is 29.3% (inactive).

Regarding `O=C1/C(=C/c2cccc(F)c2)CN(C(=O)C(Cl)Cl)C/C1=C\c1cccc(F)c1`, the growth was -74.3% (active).
